# Source: PubChem BioAssay (several laboratories)
# ANO1 activ: mouse TMEM16A channel activation, primary screen | B-score at 10 µM | 0.3% of 340,000 active | Q8BHY3 | AID 623877 | HEK293 TMEM16A/YFP-H148Q/I152L, iodide quench fluorescence; hits give low values;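 active means fluorescence-ratio B-score plate-corrected deviation score at least 3 library SD below zero, with starting fluorescence score within 5 deviations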;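 further: channel opened by trigger with iodide after compound preincubation; score built on the fluorescence ratio of max minus min over baseline; more negative score means more quench and so TMEM16A activation or potentiation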
# MEKK2 WT-MEK5: raises or lowers MEK5 binding to wildtype human MEKK2 PB1 domain | binding response (% of control), % at 10 µM | Q9Y2U5 | bead flow cytometry, Alexa488-MEK5 binding to MEKK2 WT; actives lie on both sides | AID 1531 | 1.1% of 290,000 active; in the data active means binding response below about 67% or above about 130%
# NTR1 ag: agonists of human neurotensin receptor NTR1. activation, % at 20 µM. P30989. 0.17% of 330,000 active. AID 493036. NTR1-U2OS beta-arrestin-GFP spot imaging, agonist mode;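 active means activation at or above 40% of the spot to cytoplasm intensity ratio, with at least 20 cells analyzed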
# MEKK3 PB1 HTS: modulators (inhibitors or enhancers) of MEK5 binding to human MEKK3 PB1 domain; Q99759; bead-based flow cytometry, Alexa488-MEK5 binding to MEKK3; actives lie on both sides; 0 = blocked by unlabeled MEK5, 100 = vehicle; binding response (% of control), % at 10 µM; 1.4% of 290,000 active; AID 1529;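 active means binding response more than 3 SD above or below the average of its plate-row segment, actives on both sides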;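 further: Alexa488 bead fluorescence after subtracting the streptavidin-only scavenger bead signal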
# ANO1 block: inhibitors of mouse TMEM16A calcium-activated chloride channel. Q8BHY3. 1.2% of 310,000 active. HEK293 TMEM16A/YFP iodide influx fluorescence, ionomycin. normalized B-score (activity score, 25-100; higher = stronger inhibition) at 10 µM;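 active means ratio plate-corrected score three or more library SD toward inhibition, starting fluorescence score within five deviations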;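 further: score derived from kinetic fluorescence span divided by baseline fluorescence per well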
# MEKK2mut PB1 HTS: signal of MEK5 binding to mutant human MEKK2 PB1 domain | bead flow cytometry, Alexa488-MEK5 binding to MEKK2 mutant | percent response, % at 10 µM | 0.35% of 290,000 active; in the data active means percent response above about 24%, passing the limit was not always enough
# TMEM16A reconf: re-confirmation of mouse TMEM16A chloride channel inhibitors; AID 652189; inhibition, % at 10 µM; HEK293 TMEM16A/YFP-H148Q, iodide quench fluorescence; ionomycin added to raise cell calcium; shares compounds with ANO1 block; 39% of 2,300 active;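 active means mean duplicate percent inhibition, scaled so buffer wells are 0 and the reference blocker 100, over three buffer SD above buffer mean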
# TMEM16A Ca cntr: alters calcium mobilization in TMEM16A HEK293 cells, counter-screen; shares compounds with ANO1 block; TMEM16A/YFP HEK293, Fluo4 calcium mobilization; calcium response (% of ionomycin), % at 10 µM; 2% of 2,300 active; AID 652231;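 active means duplicate-averaged calcium signal over 20% of the ionomycin maximum, relative to buffer baseline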;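 further: each well's signal is peak minus trough fluorescence divided by its pre-addition baseline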
# YFP-HEK293 quench: parental YFP-HEK293 iodide quench counter-screen activity; shares compounds with ANO1 block; ionomycin; 2,300 tested, under 10 active; YFP ratio F(max-min)/F0 at 10 µM;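 active means yellow fluorescent protein signal ratio exceeding the buffer control mean by over 5 SD of those controls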;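 further: ratio is mean of duplicate wells from kinetic YFP trace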
# ClC-1 inh: rat ClC-1 inhibition, TMEM16A specificity screen; shares compounds with ANO1 block; CHO ClC-1-YFP, iodide influx fluorescence quench; iodide control reads 0, buffer control 100; ratio percent, % at 10 µM; 2,300 tested, under 10 active;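 active means duplicate-mean ratio percent above the mean of iodide-only control wells, which defines zero, plus 5 of their SD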;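 further: higher percent means stronger block of ClC-1 iodide influx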
# Numbers stand for hits; n = inactive; x = no result shown. Rows were chosen to be rich in hits. Some 3.4% of all compounds tested hit in one or more screens of this group.
SMILES,ANO1 activ,MEKK2 WT-MEK5,NTR1 ag,MEKK3 PB1 HTS,ANO1 block,MEKK2mut PB1 HTS,TMEM16A reconf,TMEM16A Ca cntr,YFP-HEK293 quench,ClC-1 inh
CCOc1ccc(-c2[nH]ncc2Oc2cccc(OC)c2)c(O)c1,n,n,n,n,100,n,n,n,n,n
COc1ccc(C(=O)C2CCCN(C(=O)c3cccnc3OC)C2)c(C)c1 (stereo unspecified),n,n,n,n,n,n,x,x,x,x
COc1ccc2cc(CO)c(Cl)nc2c1,n,n,n,n,n,n,x,x,x,x
O=C(CN(Cc1ccco1)C(=O)c1cc(=O)[nH]c2ccccc12)Nc1ccccc1Br,n,n,n,n,100,n,n,n,n,n
CC(=O)c1ccc(N2CCN(C(=O)Nc3ccc(C(C)C)cc3)CC2)cc1,n,n,n,n,100,n,29%,n,n,n
NNC(=O)CN1CCN(c2ncc(C(F)(F)F)cc2Cl)CC1,n,n,n,n,n,n,x,x,x,x
CCCCNC(=O)C1CCN(c2nc(C)cc(C)n2)CC1,n,n,n,n,n,n,x,x,x,x
Cn1c(Cc2ccccc2)nnc1SCC(=O)NC1CCCC1,n,n,n,n,100,n,n,n,n,n
Cc1ccccc1NC(=O)CCCSc1nc2ccccc2s1,n,n,n,n,100,n,n,n,n,n
OCCCNC(=S)Nc1ccc2nccnc2c1,n,n,n,n,n,n,x,x,x,x
COC(=O)c1ccc(NS(=O)(=O)c2ccc(OC)cc2)cc1,n,n,n,n,100,n,n,n,n,n
Cc1cc(C)nc(/N=C(\N)Nc2ccc(OCCC(C)C)cc2)n1,n,n,n,n,100,n,29.0%,55.5%,n,n
Cc1ccccc1-n1c(=O)c(C#N)cc2c(=O)n3ccccc3nc21,n,n,n,n,100,n,n,n,n,n
Cc1csc2c(N3CCN(C(=S)Nc4ccc(C(F)(F)F)cc4)CC3)ncnc12,n,n,n,n,100,n,n,n,n,n
Cc1noc(C)c1C(=O)Nc1sc(C)c(-c2ccccc2)c1C#N,n,n,n,n,25,n,46%,n,n,n
CC(=O)Nc1cc2c(cc1C(=O)C(C)C)OCCO2,n,n,n,n,n,n,x,x,x,x
COc1ccc(CCNC(=O)COC(=O)/C=C/c2ccc(OC)c(OC)c2)cc1,n,n,n,n,n,n,x,x,x,x
Cc1cc(=O)nc2c3ccccc3n(C(C)C(=O)Nc3c(F)c(F)c(F)c(F)c3F)n12 (stereo unspecified),n,n,n,n,n,n,x,x,x,x
O=C(COC(=O)C12CC3CC(CC(C3)C1)C2)Nc1ccc(OC(F)F)cc1,n,n,n,n,25,n,n,n,n,n
O=C(CCSCc1cccc(Cl)c1)NCCC1=CCCCC1,n,n,n,n,n,n,x,x,x,x
O=C(NCCC1=CCCCC1)C(=O)NCc1ccccc1,n,n,n,n,n,n,x,x,x,x
Cc1ccc(-n2c(C)cc(C(=O)COC(=O)c3c(C)noc3C)c2C)cc1,n,n,n,n,100,n,n,n,n,n
CS/C(N)=N/N=C/c1cc(C)ccc1O,n,n,n,n,n,n,x,x,x,x
COc1cc(/C=N/N(C)S(=O)(=O)c2ccc(C)cc2)cc([N+](=O)[O-])c1O,n,n,n,n,n,n,x,x,x,x
Clc1cccc(CNCC2CCCO2)c1Cl (stereo unspecified),n,n,n,n,n,n,x,x,x,x
SMILES,ANO1 activ,MEKK2 WT-MEK5,NTR1 ag,MEKK3 PB1 HTS,ANO1 block,MEKK2mut PB1 HTS,TMEM16A reconf,TMEM16A Ca cntr,YFP-HEK293 quench,ClC-1 inh
COc1cnn(C(C)(C)C)c(=O)c1Cl,n,n,n,n,n,n,x,x,x,x
Cc1cc(C)n2nc(Sc3ncccc3[N+](=O)[O-])nc2n1,n,n,n,n,n,n,x,x,x,x
Cc1cc(O)c(C(C)C)cc1N=Nc1ccccc1C(=O)O,n,n,n,n,n,n,38%,n,n,n
Cc1ccc(-c2cn3nc(C)c(C)nc3n2)cc1,n,x,n,x,n,x,n,n,n,n
Cc1ccc(OCC(=O)OCC(=O)c2c(N)n(C)c(=O)n(C)c2=O)cc1C,n,n,n,n,n,n,x,x,x,x
CCOc1ccc(N(Cc2nnc3n2CCCCC3)C(=O)Nc2cccc(C)c2)cc1,n,n,n,n,n,n,n,n,n,n
Cc1ccc(C(C)C)c(Oc2nnnn2-c2ccccc2)c1,n,n,n,n,25,n,26%,n,n,n
CCN(CC)C(=O)COc1ccc2oc(C)c(C(=O)OC(C)C)c2c1,n,n,n,n,n,n,n,n,n,n
Cc1cc(N=Nc2ccccc2C(=O)O)c(C)c(C)c1O,n,n,n,n,n,n,53%,n,n,n
COc1cccc(C(=O)NC2CCN(C(=O)N3CCCCC3)CC2)c1,n,n,n,n,25,n,n,n,n,n
Cc1cc(OCC(=O)Nc2ccncc2)ccc1Br,n,n,n,n,100,n,n,n,n,n
COc1ccc(NC(=O)Cn2nnc(-c3ccccc3NS(=O)(=O)c3ccccc3)n2)cc1,n,n,n,n,100,n,38%,n,n,n
CC(=O)N(Cc1ccccc1)c1ncc2c(n1)c(=O)c(C#N)c1ccccn12,n,n,n,n,25,n,n,n,n,n
O=C(COc1ccc(Cl)cc1)Nc1ccc(Cc2ccncc2)cc1,n,n,n,n,25,n,17%,n,n,n
CC(C)Cc1nnc(NC(=O)CSc2nc(-c3ccccc3)cc(=O)[nH]2)s1,n,n,n,n,n,n,x,x,x,x
Cc1ccc(COc2ccccc2C(=S)N2CCCC2)cc1,n,n,n,n,25,n,n,n,n,n
COc1ccc(S(=O)(=O)N2CCOC23CCN(S(=O)(=O)c2ccc(F)cc2C)CC3)cc1,n,x,n,x,x,x,x,x,x,x
Cc1noc(C)c1C(=O)NCC(=O)Nc1ccccc1Br,n,x,n,x,x,x,x,x,x,x
CCCn1c2ccccc2c2nnc(SCC(=O)Nc3ncccn3)nc21,n,n,n,n,100,n,n,n,n,n
O=C(Nc1ccccc1)C(c1ccccc1)c1ccccc1,n,n,n,n,n,n,x,x,x,x
Nc1nc(Cl)nc2c1ncn2C1OCC(O)C(O)C1O (stereo unspecified),n,x,x,x,x,x,x,x,x,x
